TDP1 cell CPT: DT40-hTDP1 cell growth loss with CPT | chicken DT40 Tdp1-/-;hTDP1 cells + 20 nM CPT, ATP luminescence, 48 h | Potency, µM (doses to about 46.2 µM), most hits filed as inhibitors | 420,000 compounds, 12% hits | AID 686979; further: nearly all actives have a fitted effect of over 55% in size
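Chicken DT40 Tdp1-/- cells stably complemented with human TDP1 were seeded at 400 cells/well in medium containing 20 nM camptothecin, exposed to pin-transferred compounds, and grown at 37 °C for at least 48 hr. Viability was read as ATP luminescence.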
DT40 TDP1 no CPT: qHTS for Inhibitors of human tyrosyl-DNA phosphodiesterase 1 (TDP1): qHTS in cells in absence of CPT; 420,000 compounds, 15% hits; DT40 Tdp1-/- hTDP1 cells, no CPT, ATP luminescence, 48 h; Potency, µM (highest dose often 46.2 µM), hits mostly inhibitors; further: nearly all actives have a fitted effect of over 55% in size
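Seeded 400 DT40-hTDP1 cells/well (vehicle DMSO, no 20 nM CPT); pinned compounds; ≥48 hr at 37 °C; CellTiter-Glo luminescence as viability measure.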
TDP1 block: blocks human tyrosyl-DNA phosphodiesterase 1. 350,000 compounds, 0.28% hits. AID 485290. recombinant TDP1, AlphaScreen DNA substrate cleavage. Potency, µM (series often up to 130 µM), hits mostly inhibitors; further: nearly all actives have a fitted effect of over 40% in size
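Tdp1 1 nM final; 15 min RT w/ cpd; substrate 15 nM, 5 min; beads 10 ug/ml, 10 min; AlphaScreen read. Neg ctrl: no enzyme.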
VDR inh: inhibitors of human vitamin D receptor | P11473 | AID 504847 | Potency, µM, most hits filed as inhibitors | VDR-SRC2-3 peptide fluorescence polarization, 2 h | 400,000 compounds, 0.93% hits
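Measured by FP: displacement of SRC2-3 coactivator peptide from VDR by library compounds, following a two-hour ambient incubation.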
PLK1 PBD inh: PLK1 (human) polo-box domain binding inhibition | 360,000 compounds, 2.8% hits | P53350 | Plk1 PBD binding of FITC phosphopeptide, fluorescence polarization | Potency, µM, most hits filed as inhibitors; further: series mostly up to about 57 µM; nearly all actives have a fitted effect of over 65% in size
Target sequence (P53350 whole entry, looked up, the tested form may be a part): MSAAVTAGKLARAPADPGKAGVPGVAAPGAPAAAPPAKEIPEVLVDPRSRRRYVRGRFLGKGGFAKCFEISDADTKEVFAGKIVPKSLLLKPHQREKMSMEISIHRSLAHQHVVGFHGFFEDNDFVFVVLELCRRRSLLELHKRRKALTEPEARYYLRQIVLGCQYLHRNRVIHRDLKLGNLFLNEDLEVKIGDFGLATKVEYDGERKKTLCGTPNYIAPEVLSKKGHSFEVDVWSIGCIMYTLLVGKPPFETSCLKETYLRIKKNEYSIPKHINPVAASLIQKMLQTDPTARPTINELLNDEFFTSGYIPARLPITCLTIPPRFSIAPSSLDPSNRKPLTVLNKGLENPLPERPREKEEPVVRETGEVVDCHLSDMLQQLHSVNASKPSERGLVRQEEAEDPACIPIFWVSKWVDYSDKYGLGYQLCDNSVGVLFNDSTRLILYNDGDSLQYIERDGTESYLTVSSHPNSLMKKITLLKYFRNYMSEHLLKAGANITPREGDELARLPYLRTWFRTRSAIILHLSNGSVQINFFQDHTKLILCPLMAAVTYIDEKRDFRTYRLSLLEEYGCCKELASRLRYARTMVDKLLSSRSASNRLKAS
GCN5L2 inh: inhibitors of human GCN5L2 histone acetyltransferase; Q92830; GCN5L2 HAT assay, ThioGlo1 CoA-SH fluorescence; Potency, µM (series often up to 58.9 µM), usual class: inhibitors; 390,000 compounds, 0.21% hits; AID 504327
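Preincubate 20nM GCN5L2 with compound 15 min, RT → add 50uM ThioGlo1 + 75uM H3(1-25) + 70uM acetyl-CoA → read fluorescence 0 and 20 min. Primary qHTS; fluorescent artifacts likely.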
Of the large screens only hits and unclear results are named; the others gave an inactive call. Only some compounds are listed: those with a hit (about 18% of all), similar ones and a draw of the others. The call rests on the fitted dose curve; in most records, active means well fitted curve in the direction sought with a large enough effect; inconclusive means small, poorly fitted or top-dose-only effect, or another doubt; inactive means no such curve, though single readings can be large; an effect the other way counts as inactive or inconclusive.

CN(C)c1ccc2c(c1)Sc1cc(N(C)C)ccc1N2C(=O)c1ccccc1	TDP1 cell CPT inconclusive, DT40 TDP1 no CPT 21µM
COc1ccc(N=N/C(=C\O)C(=O)c2cccs2)cc1	DT40 TDP1 no CPT inconclusive
COc1ccc(C2C(=O)N(C3CCC(C)CC3)CC(=O)N2CCC2=CCCCC2)cc1OC (configuration not stated)	TDP1 cell CPT 23.1µM, DT40 TDP1 no CPT 23.1µM (no result: PLK1 PBD inh)
COc1ccc(CCNC(=O)C/C(C)=N/NC(=O)C23CC4CC(CC(C4)C2)C3)cc1OC	TDP1 cell CPT inconclusive, DT40 TDP1 no CPT 7.3µM
COc1cc2c(cc1OC)CN(C(=O)CN1CCN(S(=O)(=O)c3ccccc3Br)CC1)CC2	TDP1 cell CPT inconclusive, DT40 TDP1 no CPT 2.1µM
CCC(C(=O)OCC(=O)NC(=O)NC(C)(C)C)c1ccccc1 (configuration not stated)	TDP1 cell CPT inconclusive, DT40 TDP1 no CPT inconclusive, PLK1 PBD inh 27µM
CCOC(=O)c1nc(NCc2ccc(Cl)cc2)c2c(C)noc2n1	TDP1 cell CPT inconclusive, DT40 TDP1 no CPT inconclusive (no result: PLK1 PBD inh)
COc1ccc(/C=C2\SC(=S)N(C(Cc3ccccc3)C(=O)O)C2=O)cc1 (configuration not stated)	PLK1 PBD inh 27µM
COc1ccc(SC[C@H](Cc2ccccc2)N2CC[C@@H](NC(=O)OCc3ccccc3)CCC2=O)cc1	TDP1 cell CPT inconclusive, DT40 TDP1 no CPT 16.4µM
COCCOC(=O)c1c(C)n(C)c2ccc(OC(=O)c3c(OC)cccc3OC)cc12	TDP1 cell CPT inconclusive, DT40 TDP1 no CPT 16µM, VDR inh inconclusive, PLK1 PBD inh 9.5µM (no result: TDP1 block)
O=S(=O)(c1ccccc1)C(/C=N\O)/C=C/c1ccccc1 (configuration not stated)	TDP1 cell CPT inconclusive, DT40 TDP1 no CPT inconclusive, PLK1 PBD inh 3µM
O=S(=O)(O)c1ccc(O)cc1	none (no result: PLK1 PBD inh)
CS(=O)(=O)N1N=C(c2cccs2)CC1c1ccccc1 (configuration not stated)	none
O=S(=O)(c1ccccc1)N1N=C(c2cccs2)CC1c1cccc(O)c1 (configuration not stated)	TDP1 cell CPT inconclusive, DT40 TDP1 no CPT 16µM
CCN(CC)CCNc1ncnc2c1[nH]c1ccc(OC)cc12	none (no result: TDP1 cell CPT, DT40 TDP1 no CPT, VDR inh, PLK1 PBD inh)
CN(C)c1ccc(C(CNS(=O)(=O)c2ccc(F)cc2)N2CCc3ccccc32)cc1 (configuration not stated)	TDP1 cell CPT inconclusive, DT40 TDP1 no CPT inconclusive (no result: PLK1 PBD inh)
O=C(CCC(=O)Nc1nnc(C2CCCCC2)s1)NCc1ccccc1	VDR inh inconclusive
Cc1ccc(NS(=O)(=O)c2ccc(NC(=O)c3ccccc3C(=O)O)cc2)c(C)c1	none (no result: TDP1 block, GCN5L2 inh)
C=CCc1c(C)nc(SC)nc1Nc1ccc(C)cc1	TDP1 cell CPT 9.2µM, DT40 TDP1 no CPT 21µM
CCSc1nnc(NC(=O)C2CCN(C(=O)c3ccco3)CC2)s1	none (no result: TDP1 block, PLK1 PBD inh, GCN5L2 inh)
Cc1ccc(F)cc1NC(=O)c1c(-c2ccccc2)noc1C	TDP1 cell CPT inconclusive, DT40 TDP1 no CPT inconclusive
Cc1ccc(SC[C@H](C)CN2CC[C@H](C(C)(C)C)CCC2=O)cc1	TDP1 cell CPT inconclusive, DT40 TDP1 no CPT 16.4µM (no result: TDP1 block)
c1ccc(-c2nnc(C3CC(c4ccncc4)=NO3)o2)cc1 (configuration not stated)	none (no result: TDP1 block, GCN5L2 inh)
Cn1c(=O)n(CC(=O)OCc2ccccc2)c(=O)c2c1nc1n2CCCN1C1CCCCC1	TDP1 cell CPT inconclusive, DT40 TDP1 no CPT 23µM (no result: TDP1 block, GCN5L2 inh)
CCN(c1ccccc1)S(=O)(=O)c1ccc(Cl)c(NC(=O)COC(=O)c2cccc(OC)c2O)c1	TDP1 cell CPT inconclusive, DT40 TDP1 no CPT 18.4µM
NS(=O)(=O)c1cc(C(=O)N=Nc2c(O)[nH]c3ccccc23)ccc1Cl	TDP1 cell CPT inconclusive, DT40 TDP1 no CPT 18µM
Cc1ccc(CCNC(=O)CCn2nc(-c3ccc(C)cc3)ccc2=O)cc1	TDP1 cell CPT 23µM, DT40 TDP1 no CPT inconclusive (no result: PLK1 PBD inh)
CN(C)S(=O)(=O)c1ccc(N2CCCC2)c(C(=O)N2CCC(C(N)=O)CC2)c1	none
CC(C)C1C(=O)N(Cc2cn(CCC3OCCO3)nn2)CCS(=O)(=O)N1Cc1ccc(-c2ccccc2Cl)cc1 (configuration not stated)	TDP1 cell CPT 16µM, DT40 TDP1 no CPT 15µM (no result: TDP1 block, VDR inh, GCN5L2 inh)
Clc1ccccc1Cc1noc(CN2CCCCC2CCc2ccccn2)n1 (configuration not stated)	TDP1 cell CPT inconclusive, DT40 TDP1 no CPT inconclusive
Cc1cccc(NC(=O)c2cc3c(=O)n4cccc(C)c4nc3s2)c1C	TDP1 cell CPT 1.84µM, DT40 TDP1 no CPT 2.31µM (no result: PLK1 PBD inh)
CCc1noc(-c2ccc(NC(C)c3ccccc3)c([N+](=O)[O-])c2)n1 (configuration not stated)	TDP1 cell CPT 18µM, DT40 TDP1 no CPT inconclusive (no result: PLK1 PBD inh)
CCN(CC)C(=O)c1c(NC(=O)c2ccccc2F)sc2c1CCC(C(C)(C)C)C2 (configuration not stated)	TDP1 cell CPT 23µM, DT40 TDP1 no CPT inconclusive (no result: TDP1 block, PLK1 PBD inh)
COc1cc(C(=O)NNC(=S)NC(=O)c2ccc3c(c2)OCO3)cc(OC)c1OC	TDP1 cell CPT 20.6µM, DT40 TDP1 no CPT inconclusive
CCN(c1ccccc1)S(=O)(=O)c1ccc(Cl)c(C(=O)NC2CCN(Cc3ccccc3)CC2)c1	TDP1 cell CPT 9.2µM, DT40 TDP1 no CPT 6.51µM (no result: TDP1 block, GCN5L2 inh)
CC(C)OCCCn1c(SCc2ccccc2Cl)nc2c(sc3ccccc32)c1=O	none (no result: PLK1 PBD inh)
Cc1cccc(-c2nc3c4ccccc4nc(NCc4ccc(Cl)cc4)n3n2)c1	none (no result: PLK1 PBD inh)
CC(=O)N1c2ccc(S(=O)(=O)NCC3CCC(C(=O)NC4CCCCC4)CC3)cc2CC1C (configuration not stated)	DT40 TDP1 no CPT 2.9µM
CCC(C(=O)NCCc1ccc(Cl)cc1)n1ccc2cc(S(=O)(=O)N3CCCCC3)ccc21 (configuration not stated)	TDP1 cell CPT 13µM, DT40 TDP1 no CPT inconclusive (no result: PLK1 PBD inh)
Cc1ccc(CSc2nnc3[nH]c(=O)cc(-c4ccccc4)n23)cc1	none (no result: PLK1 PBD inh)
COc1cc(OC)c(C2=NOC(C(=O)NCc3cccs3)C2)cc1Cl (configuration not stated)	TDP1 cell CPT 2.3µM, DT40 TDP1 no CPT 2.3µM
Cc1cccc2cc(CN(CC3CCCO3)C(=O)c3cccc(F)c3)c(N(C)C)nc12 (configuration not stated)	none (no result: TDP1 block, VDR inh, PLK1 PBD inh, GCN5L2 inh)
O=C(NC1CCCC1)C(c1ccc(F)cc1)N(Cc1ccc(F)cc1)C(=O)CCl (configuration not stated)	TDP1 cell CPT 3.3µM, DT40 TDP1 no CPT 4.6µM
COc1ccc(CCN2C(=O)C3C4C=CC(C5CC45)C3C2=O)cc1OC (configuration not stated)	none

High-throughput results: PubChem BioAssay, National Center for Advancing Translational Sciences (NCATS)
